Assay [1] in a line: binders of probe aFSTL3 on microarray, primary screen, stem cell growth factor project, biochemical, small-molecule microarray, fluorescence 635/667 (AID 1064).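 Also: measures binding of the biotinylated anti-FSTL3 antibody to printed compounds.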 The conditions noted are these: higher = more signal.
The nature of assay [2]: binders from COS7 lysate, DM2A8 probe, primary screen, torsin A project, cell lysate, small-molecule microarray, fluorescence 635/667 (AID 1065). The conditions noted are these: higher = more signal, COS7 lysate expressing mutant human TOR1A.
Assay [3] can be described thus: binders of probe aFGF2 on microarray, primary screen, stem cell growth factor project, biochemical, small-molecule microarray, fluorescence 635/667 (AID 1067).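 Also: measures binding of biotinylated aFGF2 protein to printed compounds on slides; z-score merges feature fluorescence and signal-to-noise across triplicate slides.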 The conditions noted are these: higher = more signal.
Assay [4] can be described thus: binders of probe aFGF10 on microarray, primary screen, stem cell growth factor project, biochemical, small-molecule microarray, fluorescence 635/667 (AID 1071).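 Also: score merges 667 nm spot intensity and signal to noise from triplicate slides.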 The conditions noted are these: higher = more signal.
The target in assay [5] is Neurogenic locus notch homolog protein 2 (Homo sapiens) (UniProt Q04721). Briefly: Notch2 binders on small-molecule microarrays, primary screen, biochemical, small-molecule microarray, 635 nm fluorescence, stem cell growth factors (AID 1073). The conditions noted are these: Notch2 binding, higher = more signal.
Assay [6] concerns the target Pro-neuregulin-1, membrane-bound isoform (Homo sapiens) (UniProt Q02297). The assay can be described thus: NRG1 binders on small-molecule microarrays, primary screen, psychiatric disease protein project, biochemical, small-molecule microarray, fluorescence 635/667 (AID 1075).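 Also: score combines 667 nm spot fluorescence with signal to noise.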 The conditions noted are these: NRG1 binding, 635 nm fluorescence, higher = more signal.
Assay [7] relates to Neuregulin-1 EGF-like domain. Briefly: binders of neuregulin-1 EGF-like domain, primary screen, biochemical, small-molecule microarray, 635 nm fluorescence (AID 1081).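 Also: binding of the protein to compounds printed on small-molecule microarray slides.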 The following applies: small-molecule microarray binding, higher = more signal.
Assay [8] can be described thus: FRG1 promoter luciferase signal modulators, primary screen, FRG1 inhibition for FSHD, cell-based, C2C12 myotubes, firefly/Renilla luciferase, luminescence (AID 1084). The conditions noted are these: higher = more signal, called active from +8 up or from −8 down.
Assay [9] can be described thus: binders of probe aFST on microarray, primary screen, stem cell growth factor project, biochemical, small-molecule microarray, fluorescence 635/667 (AID 1086).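 Also: score merges 667 nm fluorescence with signal-to-noise of each printed compound spot.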 The conditions noted are these: higher = more signal.
Assay [10] in a line: binders of probe aHhip on microarray, primary screen, stem cell growth factor project, biochemical, small-molecule microarray, fluorescence 635/667 (AID 1087).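 Also: score merges spot fluorescence at 667nm with spot signal to noise ratio.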 The conditions noted are these: higher = more signal.

Activity calls are given as the source filed them.

Sequence of Pro-neuregulin-1, membrane-bound isoform (Homo sapiens) (Q02297 whole entry, looked up, the tested form may be a part, canonical isoform): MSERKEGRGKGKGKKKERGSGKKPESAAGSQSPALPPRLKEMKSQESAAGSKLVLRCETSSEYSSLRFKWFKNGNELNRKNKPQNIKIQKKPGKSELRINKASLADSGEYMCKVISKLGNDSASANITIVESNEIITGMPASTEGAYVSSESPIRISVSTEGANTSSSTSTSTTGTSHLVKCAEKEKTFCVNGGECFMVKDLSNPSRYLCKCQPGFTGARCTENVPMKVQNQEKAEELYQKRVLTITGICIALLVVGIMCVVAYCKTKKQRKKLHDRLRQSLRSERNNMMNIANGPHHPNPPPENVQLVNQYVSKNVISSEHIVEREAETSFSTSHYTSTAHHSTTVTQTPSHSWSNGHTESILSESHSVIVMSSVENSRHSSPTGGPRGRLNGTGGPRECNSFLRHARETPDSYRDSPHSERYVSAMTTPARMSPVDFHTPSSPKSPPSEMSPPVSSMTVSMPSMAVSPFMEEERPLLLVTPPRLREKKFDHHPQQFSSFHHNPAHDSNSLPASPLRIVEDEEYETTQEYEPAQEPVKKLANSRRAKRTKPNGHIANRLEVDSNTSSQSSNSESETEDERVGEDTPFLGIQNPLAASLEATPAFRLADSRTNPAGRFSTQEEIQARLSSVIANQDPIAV
Sequence of Neurogenic locus notch homolog protein 2 (Homo sapiens) (Q04721 whole entry, looked up, canonical isoform): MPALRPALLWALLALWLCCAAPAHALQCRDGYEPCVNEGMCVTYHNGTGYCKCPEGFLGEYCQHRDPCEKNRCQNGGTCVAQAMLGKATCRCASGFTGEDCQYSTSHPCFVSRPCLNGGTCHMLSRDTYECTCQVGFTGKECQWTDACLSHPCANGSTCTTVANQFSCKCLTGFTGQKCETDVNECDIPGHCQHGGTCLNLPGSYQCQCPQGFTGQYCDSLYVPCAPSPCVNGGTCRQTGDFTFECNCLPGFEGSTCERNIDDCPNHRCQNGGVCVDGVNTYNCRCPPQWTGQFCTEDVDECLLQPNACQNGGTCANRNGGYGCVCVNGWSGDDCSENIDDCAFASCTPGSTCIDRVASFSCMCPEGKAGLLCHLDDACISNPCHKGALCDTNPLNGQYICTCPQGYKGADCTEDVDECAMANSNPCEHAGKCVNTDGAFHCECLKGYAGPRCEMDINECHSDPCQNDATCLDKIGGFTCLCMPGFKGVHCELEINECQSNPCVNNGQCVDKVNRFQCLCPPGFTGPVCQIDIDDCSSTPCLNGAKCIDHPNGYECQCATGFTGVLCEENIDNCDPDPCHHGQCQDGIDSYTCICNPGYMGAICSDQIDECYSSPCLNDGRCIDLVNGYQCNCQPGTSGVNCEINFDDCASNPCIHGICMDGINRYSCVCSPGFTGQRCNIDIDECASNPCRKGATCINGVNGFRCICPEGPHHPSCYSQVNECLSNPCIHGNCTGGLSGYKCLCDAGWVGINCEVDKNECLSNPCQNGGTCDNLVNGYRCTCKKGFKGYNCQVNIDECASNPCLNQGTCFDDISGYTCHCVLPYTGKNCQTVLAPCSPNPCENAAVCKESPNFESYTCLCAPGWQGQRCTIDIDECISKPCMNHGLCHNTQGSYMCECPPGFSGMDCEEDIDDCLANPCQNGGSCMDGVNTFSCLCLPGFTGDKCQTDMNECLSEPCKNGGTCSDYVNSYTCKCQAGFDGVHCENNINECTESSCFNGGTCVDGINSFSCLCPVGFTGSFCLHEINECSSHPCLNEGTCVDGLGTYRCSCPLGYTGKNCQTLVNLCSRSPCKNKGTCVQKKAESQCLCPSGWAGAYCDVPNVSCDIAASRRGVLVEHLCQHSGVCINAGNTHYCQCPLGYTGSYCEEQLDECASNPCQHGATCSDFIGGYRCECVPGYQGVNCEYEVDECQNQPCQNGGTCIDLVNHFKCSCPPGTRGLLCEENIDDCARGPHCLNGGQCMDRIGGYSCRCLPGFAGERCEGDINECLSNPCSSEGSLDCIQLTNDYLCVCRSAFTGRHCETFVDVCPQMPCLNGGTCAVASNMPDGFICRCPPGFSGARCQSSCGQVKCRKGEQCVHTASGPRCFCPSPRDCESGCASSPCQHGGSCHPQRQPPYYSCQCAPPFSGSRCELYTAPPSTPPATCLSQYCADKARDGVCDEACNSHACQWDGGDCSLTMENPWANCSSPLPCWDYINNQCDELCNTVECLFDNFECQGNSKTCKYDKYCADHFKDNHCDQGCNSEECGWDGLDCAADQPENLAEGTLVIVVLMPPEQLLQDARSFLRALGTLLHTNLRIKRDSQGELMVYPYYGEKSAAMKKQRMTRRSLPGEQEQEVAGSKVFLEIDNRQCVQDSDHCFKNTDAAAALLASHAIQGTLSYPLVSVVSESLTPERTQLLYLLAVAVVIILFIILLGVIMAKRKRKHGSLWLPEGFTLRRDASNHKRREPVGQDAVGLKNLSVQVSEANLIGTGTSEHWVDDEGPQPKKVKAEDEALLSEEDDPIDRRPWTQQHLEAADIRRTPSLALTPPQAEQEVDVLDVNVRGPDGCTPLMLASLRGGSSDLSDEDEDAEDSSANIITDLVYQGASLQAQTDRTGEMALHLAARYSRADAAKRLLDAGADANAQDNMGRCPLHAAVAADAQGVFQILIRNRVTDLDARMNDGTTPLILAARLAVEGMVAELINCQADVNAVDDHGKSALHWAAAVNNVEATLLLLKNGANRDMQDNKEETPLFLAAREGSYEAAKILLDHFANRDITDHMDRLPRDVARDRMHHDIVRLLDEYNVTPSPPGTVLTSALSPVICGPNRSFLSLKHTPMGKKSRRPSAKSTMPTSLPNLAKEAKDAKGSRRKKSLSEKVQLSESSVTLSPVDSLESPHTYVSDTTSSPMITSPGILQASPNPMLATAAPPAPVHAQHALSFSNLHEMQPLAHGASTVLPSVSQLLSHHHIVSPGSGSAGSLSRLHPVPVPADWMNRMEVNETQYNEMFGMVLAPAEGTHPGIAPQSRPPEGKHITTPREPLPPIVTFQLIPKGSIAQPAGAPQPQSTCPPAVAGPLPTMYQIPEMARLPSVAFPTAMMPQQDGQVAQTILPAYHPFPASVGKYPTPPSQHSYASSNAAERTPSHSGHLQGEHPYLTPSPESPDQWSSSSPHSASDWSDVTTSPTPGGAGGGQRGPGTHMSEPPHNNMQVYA

For the molecule `O=C(NN=C1C[C@@H](O)[C@@H](O)[C@@H]2[C@@H]3C(=O)N(C4CCCCC4)C(=O)[C@@H]3CC[C@@H]12)OCc1ccccc1`, the composite z-score is -0.107 in assay [1]; 0.2 in assay [2]; -0.0667 in assay [3]; 0.0505 in [4]; -0.103 in assay [5]; -0.32 in assay [6]. Further, the composite z-score in assay [7] was -0.235; in assay [9], 0.818; in assay [10] it was -0.16. Moreover, the z-score in [8] was 0.448 (inactive).
Take `Cc1cc2c(nc1C)CCCCN2CC(C)ON=C1[C@H]2CCn3c(=O)n(-c4ccccc4)c(=O)n3[C@H]2[C@H](O)[C@@H]2O[C@H]12` (stereo not given in full): the composite z-score is -0.455 in assay [1]; 0.288 in [2]; 0.0051 in assay [3]; 0.756 in assay [4]; 0.942 in [5]; -0.349 in assay [6]. Also, the composite z-score is 0.8 in assay [7], 0.557 in assay [9] and -0.0346 in [10]. In addition, in assay [8], the z-score was -0.446 (inactive).
`C#CCCCON=C1C[C@@H](O)[C@@H](O)[C@@H]2[C@@H]3C(=O)N(C(C)(C)C)C(=O)[C@@H]3CC[C@H]12`: the composite z-score in assay [1] was 1.86; in [2] it was 1.01; in assay [3], -0.0245; in assay [4], -0.104; in assay [5], 0.162; in [6], -0.431. Moreover, the composite z-score in [7] was -0.58; in assay [9] it was 0.774; in assay [10] it was -0.122. Also, the z-score in assay [8] is -0.247 (inactive).
Take `CCCCC#C[C@@H]1C=C[C@H](Oc2ccc(C(=O)OC)cc2)[C@@H](COC(=O)OCC)O1`: the composite z-score in assay [1] was -0.367; in [2], 0.956; in [3], -0.0874; in [4], 0.495; in assay [5], 0.65; in assay [6], 0.338. Further, the composite z-score came out at 0.733 in assay [7], 0.153 in [9] and 0.178 in assay [10]. Further, the z-score in assay [8] is -2.03 (inactive).
As for `CO[C@@H]1C=CCC(=O)N[C@@H](C)C(=O)OC[C@@H](OC)[C@H](C)CCCC(=O)OC[C@H]1C`, the composite z-score in assay [1] is -0.198; in assay [2] it was 2.55; in assay [3] it was -0.129; in [4] it was 0.361; in assay [5], 0.0208; in assay [6] it was -0.677. Besides, the composite z-score in assay [7] is -0.951; in [9], -0.331; in assay [10] it was 0.176. In [8], the z-score was 0.313 (inactive).
Consider `COc1cc(O)c(C(=O)C=Cc2ccc3c(c2)OCO3)c(OC)c1`, for which the composite z-score was -0.132 in assay [1]; 0.0414 in assay [2]; 0.0198 in assay [3]; 0.2 in assay [4]; -0.877 in assay [5]; -0.288 in assay [6]. Besides, the composite z-score in [7] is -0.927; in assay [9], -0.155; in assay [10], 0.0238. The z-score in assay [8] is -0.984 (inactive).
With `O=c1n(-c2ccccc2)c(=O)n2n1CC[C@@H]1C(=NOCc3ccccc3)[C@H]3O[C@H]3[C@@H](O)[C@@H]12`, the composite z-score in assay [1] was -0.489; in [2] it was -0.285; in assay [3], -0.0494; in assay [4], 0.472; in [5] it was -0.267; in [6] it was -0.0644. The composite z-score in assay [7] was -0.338; in assay [9], -0.0869; in assay [10], -0.284. Moreover, in assay [8], the z-score was -0.354 (inactive).
As for `CCOC(=O)[C@H](Cc1ccccc1)NC(=O)CCC1CC(OC(=O)NCCc2ccc(F)cc2)CC2(CCCC(COC(=O)NCCOC)O2)O1` (stereo not given in full), the composite z-score in assay [1] was -0.584; in assay [2] it was 0.114; in assay [3] it was -0.0291; in [4] it was 0.868; in assay [5], 1.04; in [6], 0.326. The composite z-score in assay [7] was 1.11; in assay [9], 0.169; in assay [10], -0.248. Moreover, in assay [8], the z-score was 0.753 (inactive).
In the case of `CC(C)(C)N1C(=O)[C@H]2[C@H]3[C@H](O)[C@H](O)CC(=O)[C@H]3CC[C@H]2C1=O`, the composite z-score is -0.635 in assay [1]; 1.21 in [2]; -0.107 in assay [3]; 0.295 in assay [4]; 0.967 in assay [5]; 0.354 in assay [6]. Further, the composite z-score was 0.725 in assay [7], 0.115 in assay [9] and -0.134 in assay [10]. Further, the z-score in [8] was -0.0954 (inactive).
As to `CCOC(=O)[C@H](Cc1ccccc1)NC(=O)CCC1CC(OC(=O)NCCc2ccc(F)cc2)CC2(CCCC(COC(=O)NCc3ccccc3)O2)O1` (stereo not given in full), the composite z-score in assay [1] was -0.434; in assay [2], -0.0986; in assay [3], -0.0887; in [4], 0.854; in [5], 0.679; in assay [6] it was 0.331. For the same molecule, the composite z-score in assay [7] is 0.903; in assay [9], 0.0791; in assay [10], -0.0994. Moreover, in assay [8], the z-score is 0.292 (inactive).
For the molecule `CC(C)(C)N1C(=O)[C@H]2[C@H]3[C@H](O)[C@H](O)CC(=NOCc4ccccc4)[C@H]3CC[C@H]2C1=O`, the composite z-score is 1.55 in assay [1]; 0.636 in assay [2]; -0.0006 in assay [3]; -0.0753 in [4]; -0.224 in assay [5]; -0.102 in assay [6]. For the same molecule, the composite z-score is -0.559 in assay [7], 0.687 in assay [9] and -0.119 in assay [10]. Also, the z-score in [8] is 0.431 (inactive).
For `CC(CCN1CCCCc2nc(C)c(C)cc21)=NO[C@H](C)c1cn([C@H](CO)Cc2ccccc2)nn1`, the composite z-score in [1] is -0.476; in assay [2], 0.736; in assay [3], -0.0894; in [4], 0.205; in assay [5], -0.248; in assay [6], -0.0339. The composite z-score in [7] was 0.362; in assay [9], 0.627; in assay [10], -0.0237. Besides, the z-score in [8] was 2.09 (inactive).
Consider `O=c1n(Cc2cc3c(cc2Cl)OCO3)c(=O)n2n1CC[C@@H]1C(=NOCc3ccccc3)[C@H]3O[C@H]3[C@@H](O)[C@@H]12`, for which the composite z-score in [1] was -0.381; in assay [2] it was 0.188; in [3], -0.14; in assay [4] it was 0.47; in assay [5], 0.589; in assay [6], 0.114. Moreover, the composite z-score in assay [7] is 0.428; in assay [9], 0.764; in [10] it was -0.0645. For the same molecule, the z-score in [8] is -0.611 (inactive).

The record behind these values is PubChem BioAssay.
